Measurements from PubChem BioAssay AID1259339 (Broad Institute, 2017).
Calls of active or inactive are those of the source.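 Rule for the calls: active = fitted AC50 no higher than ten times the top tested dose (cut at about 90 µM in these data); inconclusive = flat curve with 30 to 70% signal loss, or bad fit; inactive = AC50 beyond ten times the top dose.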

test: AlphaLISA signal interference compounds, dose response, artefact control, biochemical, TruHit kit (AID 1259339); conditions: TruHit alphaLISA kit signal interference counterscreen; series mostly up to 80 µM

SMILES | AC50
Nc1c(C(=O)NCc2ccco2)c2nc3ccccc3nc2n1CCN1CCOCC1 | 56.6 µM (active)
Cc1ccc(S(=O)(=O)Cc2ccc(C(=O)N3CCC4(CC3)OCCO4)o2)cc1 | inactive
O=C(NC1(C(F)(F)F)Oc2ccc(Cl)cc2O1)N1CCC2(CC1)OCCO2 (centres undefined) | > 160 µM (inactive)
O=C(NCCc1ccccc1)c1cc2cccnc2n(Cc2ccccc2)c1=O | inactive
